Here are results for 40 compounds from PubChem BioAssay (NCATS).

Records with an inconclusive call do not appear. Where a call stands in place of a potency, no number is given. Active and inactive are the calls of the source. The call rests on the fitted dose curve; in most records, active means well fitted activation curve with a large enough effect in the main read-out, with a control signal flat (not every such curve was filed as active); inconclusive means small, poorly fitted or top-dose-only effect, or effect the other way, or a change in a side signal; inactive means flat fitted curve, though single readings scatter.

Sequence of 3',5'-cyclic-AMP phosphodiesterase 4B (Homo sapiens) (Q07343 whole entry, looked up): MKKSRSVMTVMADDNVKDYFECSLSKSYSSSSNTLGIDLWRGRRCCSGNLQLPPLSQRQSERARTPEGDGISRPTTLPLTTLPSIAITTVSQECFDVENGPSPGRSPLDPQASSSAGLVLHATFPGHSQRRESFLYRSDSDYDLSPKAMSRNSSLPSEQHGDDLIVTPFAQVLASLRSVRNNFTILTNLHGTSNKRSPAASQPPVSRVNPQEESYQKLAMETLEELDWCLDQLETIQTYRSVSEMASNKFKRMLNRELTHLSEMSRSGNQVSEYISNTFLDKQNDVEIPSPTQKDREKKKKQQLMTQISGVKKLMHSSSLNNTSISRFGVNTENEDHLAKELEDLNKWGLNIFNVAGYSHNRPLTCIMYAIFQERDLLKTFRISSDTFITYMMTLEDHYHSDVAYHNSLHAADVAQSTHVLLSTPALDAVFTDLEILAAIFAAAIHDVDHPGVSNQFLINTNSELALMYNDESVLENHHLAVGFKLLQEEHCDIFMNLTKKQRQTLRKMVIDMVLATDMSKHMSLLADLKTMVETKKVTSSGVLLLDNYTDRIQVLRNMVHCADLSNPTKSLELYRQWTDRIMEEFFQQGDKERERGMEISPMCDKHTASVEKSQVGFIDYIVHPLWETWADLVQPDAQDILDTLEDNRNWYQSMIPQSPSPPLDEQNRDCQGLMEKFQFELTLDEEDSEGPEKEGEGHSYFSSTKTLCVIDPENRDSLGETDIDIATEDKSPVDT

The target in this assay is 3',5'-cyclic-AMP phosphodiesterase 4B (Homo sapiens) (UniProt Q07343). The assay can be described thus: qHTS Assay for Inhibitors of PDE-IV (AID 607). The note with it: HEK293 ACTOne CNG channel cells, membrane potential fluorescence; series mostly up to 22.9 µM. An excerpt:
NIH Chemical Genomics Center [NCGC]
NIH Molecular Libraries Screening Centers Network [MLSCN]
The cyclic nucleotide phosphodiesterases (PDEs) are proteins that catalyze hydrolysis of 3', 5'-cyclic nucleotides, such as cyclic adenosine monophosphate (cAMP) and cyclic guanosine monophosphate (cGMP), to their corresponding 5'-nucleotide monophosphates. These enzymes play an important role in controlling cellular concentrations of cyclic nucleotides and have a central role in a variety of intracellular signaling events. cAMP PDEs are emerging as a promising class of drug targets in asthma and cardiovascular disease therapeutic areas.
There are no commercially available cell-based screening assays for PDE inhibitors: currently biochemical assays are done using pure substrates (cAMP or cGMP) and purified recombinant PDE enzymes. As with other biochemical screens on intracellular targets, false positives and false negatives may result from issues involving cell membrane permeability, cellular metabolism, and the like.
Here we report the development of a cell-based screening assay for cAMP phosphodiesterase (PDE) inhibitors. The assay is based on the BD ACTOne# technology (BD Biosciences) which utilizes a modified cyclic nucleotide-gated channel (CNG) to monitor intracellular cAMP changes in live cells. The CNG channel is localized on the plasma membrane, and opens when the intracellular cAMP level increases, resulting in ion flux and cell membrane depolarization. The influx of cations through the CNG channel can be quantified using membrane potential (MP) dyes. We modified the BD ACTOne technology to allow the detection of PDE inhibitors, and performed an inhibitor screen for PDE-IV, which is expressed endogenously in HEK293 cells. We optimized this assay in homogeneous 1536-well plate assay format for high throughput screening.
NCGC Assay Protocol Summary:
The medium contained 10% FBS (Invitrogen), 2 mM L-glutamine, and 250 ug/ml G418 (Cellgro) and 1 ug/ml puromycin (Clontech). ACTOneTM parental cells (BD Biosciences) were maintained in the same medium without puromycin.
The activity of the CNG channel was measured by BD ACTOneTM membrane potential dye kit (BD Biosciences). Forskolin, a positive control for cAMP activation and RO 20-1724, a PDE inhibitor, were both purchased from Sigma and solublized in DMSO.
Sequence,Parameter,Value,Description
1,Reagent,3 uL,1000 cells/well 1536 TC treated Black plate
3,Compound,0.5 uL,Kalypsys dispense RO 20-1724 100 uM final [A]
4,Reagent,3 uL,BD membrane potential dye
6,Compound,23 nL,Final concentration was 0.7nM to 22.9uM
8,Detector,EX 535 / EM 590 [B],Envision
Footnotes: [A] The stock 2 mM RO 20-1724 PDE inhibitor was made in 10 % DMSO. Parental cell line received 10 uM forskolin + 100 uM RO. [B] Envsion settings: Bottom Excitation 535/20 nm top emission 590/20, gain of 150 and 5 flashes per well.
Keywords: PDE, PDE-IV, cytotoxicity, flourescence, MLSMR, MLSCN, NIH Roadmap, qHTS, NCGC
Turning to `CC(C)NC(=O)N1CC[C@@]2(CCCNC2)C1`, the Potency result was “inactive”. Regarding `O=C(Nc1cccc(F)c1)N1CC2(CCNCC2)C1`, the Potency entry was “inactive”. As for `O=C(NCNC(=O)N[C@H]1C(=O)NC(=O)N1CO)N[C@H]1C(=O)NC(=O)N1CO`, the Potency entry was “inactive”. Regarding `c1ccc(CN2CC[C@@]3(CCCNC3)C2)cc1`, the Potency entry was “inactive”. In the case of `O=C(O)CNCP(=O)(O)O`, the Potency entry was “inactive”.

As for `CC(C)C[C@H]1C(=O)N2CCC[C@@H]2[C@@]2(O)O[C@](NC(=O)[C@@H]3C=C4c5cccc6[nH]cc(c56)C[C@@H]4N(C)C3)(C(C)C)C(=O)N12`, the Potency result is “inactive”. As for `CC(=O)[C@@H]1CC[C@H]2[C@H]3CC[C@H]4C[C@@H](O)CC[C@]4(C)[C@@H]3C(=O)C[C@@]12C`, the entry is “inactive”; as for `CN1CCCC2(CCN(C(=O)Oc3ccccc3)CC2)C1`, “inactive”.

`CN1CCC2(CC1)CCN(C(=O)Oc1ccccc1)CC2`: the Potency result was “inactive”.

`CN1C[C@H](CO)C=C2c3cccc4[nH]cc(c34)C[C@@H]21`: the Potency entry is “inactive”. Consider `CN1CCCC2(CCN(C(=O)c3csnn3)CC2)C1`, for which the Potency result was “inactive”. Consider `COP(=O)(OC)[C@@H](O)C(Cl)(Cl)Cl`, for which the Potency result was “inactive”.

`CC(C)(C)NC[C@H](O)c1cc(Cl)c(N)c(Cl)c1`: the Potency entry was “inactive”. Turning to `COc1ccc(NC(=O)N2CCC3(CC2)CCN(C(=O)Oc2ccccc2)CC3)cc1`, the Potency entry is “inactive”.

Take `O=C(c1ccco1)N1CCC2(CC1)CN(Cc1ccncc1)C2`: the Potency entry was “inactive”. Under `c1cc(CN2CC3(CCNCC3)C2)ccn1` stands “inactive”; under `Oc1ccc2c3c1O[C@H]1[C@@H](O)CC[C@]4(O)[C@H](C2)N(CC2CCC2)CC[C@@]314`, “inactive”; under `CC(C)CN1CCCC2(CCN(C(=O)c3ccncc3)CC2)C1`, “inactive”. Under `O=C(c1csnn1)N1CCC2(CC1)CN(Cc1ccncc1)C2` stands “inactive”; under `CC(C)CN1CC2(CCN(C(=O)Oc3ccccc3)CC2)C1`, “inactive”. Take `C[C@@]12CC[C@H]3[C@@H](CC[C@@H]4C[C@H]5S[C@H]5C[C@]43C)[C@H]1CC[C@H]2O`: the Potency entry was “inactive”. Under `O=c1ccc2cc(O[C@H]3O[C@@H](CO)[C@@H](O)[C@@H](O)[C@@H]3O)c(O)cc2o1` stands “inactive”; under `O=C(c1ccco1)N1CCC[C@@]2(CCN(Cc3ccncc3)C2)C1`, “inactive”; under `CN1C(=O)CCS(=O)(=O)[C@@H]1c1ccc(Cl)cc1`, “inactive”. For the compound `c1cc(CN2CCCC3(CCNCC3)C2)ccn1`, the Potency entry was “inactive”. `C[C@@]12CCC(=O)C=C1C=C[C@H]1[C@H]3CC[C@](O)(CCC(=O)O)[C@]3(C)CC[C@@H]12`: the Potency entry is “inactive”. In the case of `CC(C)[C@@]1(NC(=O)[C@@H]2C[C@H]3c4cccc5[nH]cc(c45)C[C@@H]3N(C)C2)O[C@]2(O)[C@H]3CCCN3C(=O)CN2C1=O`, the Potency result is “inactive”.

With `C[C@H]1CC[C@@]2(NC1)O[C@@H]1C[C@H]3[C@@H]4CC[C@@H]5C[C@@H](O)CC[C@@]5(C)[C@@H]4CC[C@]3(C)[C@@H]1[C@@H]2C`, the Potency entry was “inactive”. Consider `COc1cc(C=C(C#N)C#N)cc(O)c1O`, for which the Potency entry was “inactive”. `CC1=NCCc2c1[nH]c1cc(O)ccc21`: the Potency result is “inactive”. Under `CO[C@@H](C)[C@](O)(C(=O)OCC1=CCN2CC[C@@H](O)[C@H]12)C(C)C` stands “inactive”; under `O=C(Oc1ccccc1)N1CCC2(CCCN(Cc3nccs3)C2)CC1`, “inactive”; under `CN1CC[C@]2(C)c3cc(O)ccc3N(C)[C@@H]12`, “inactive”. Under `N#Cc1ccc(CN2CC[C@@]3(CCCN(C(=O)Oc4ccccc4)C3)C2)cc1` stands “inactive”. Consider `CN1[C@@H]2CC[C@H]1CC(O)C2` (stereo not given in full), for which the Potency result is “inactive”. `O=C(Oc1ccccc1)N1CCC2(CC1)CN(Cc1ccncc1)C2`: the Potency entry is “inactive”. As to `O=C(Oc1ccccc1)N1CCC2(CCN(Cc3nccs3)CC2)CC1`, the Potency result was “inactive”.

For the compound `c1ccc(N2CC3(CCNCC3)C2)nc1`, the Potency entry is “inactive”.

For the compound `O=C(Oc1ccccc1)N1CCC[C@@]2(CCN(C(c3ccccc3)c3ccccc3)C2)C1`, the Potency result was “inactive”. Under `NCC[C@H](O)C(=O)N[C@H]1C[C@@H](N)[C@@H](O[C@H]2O[C@@H](CN)[C@@H](O)[C@@H](O)[C@@H]2N)[C@@H](O[C@H]2O[C@@H](CO)[C@@H](O)[C@@H]2O)[C@@H]1O` stands “inactive”.
